From PubChem BioAssay
GRK2 inh: blocks RNA aptamer binding to human GRK2; P25098; bead flow cytometry, FAM-aptamer displacement from GRK2; inhibition of aptamer binding, % at 10 µM; hit rate 0.59% among 330,000;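 active means inhibition of aptamer binding above 40%, roughly 3 SD of noise, on plates passing a quality check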;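 further: median bead fluorescence of bound FAM aptamer so fluorescent compounds give negative values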
Beta2AR agonist: activates human beta-2 adrenergic receptor causing internalization. P07550. Am2.2-beta2AR cells, FAP receptor internalization, flow cytometry. response, % (concentration not given with the values). hit rate 0.43% among 340,000. AID 504454;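 active means response above a set limit, near 3 SD of response in nonfluorescent compounds, cut at about 42% in these data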
Target sequence (P07550 whole entry, looked up): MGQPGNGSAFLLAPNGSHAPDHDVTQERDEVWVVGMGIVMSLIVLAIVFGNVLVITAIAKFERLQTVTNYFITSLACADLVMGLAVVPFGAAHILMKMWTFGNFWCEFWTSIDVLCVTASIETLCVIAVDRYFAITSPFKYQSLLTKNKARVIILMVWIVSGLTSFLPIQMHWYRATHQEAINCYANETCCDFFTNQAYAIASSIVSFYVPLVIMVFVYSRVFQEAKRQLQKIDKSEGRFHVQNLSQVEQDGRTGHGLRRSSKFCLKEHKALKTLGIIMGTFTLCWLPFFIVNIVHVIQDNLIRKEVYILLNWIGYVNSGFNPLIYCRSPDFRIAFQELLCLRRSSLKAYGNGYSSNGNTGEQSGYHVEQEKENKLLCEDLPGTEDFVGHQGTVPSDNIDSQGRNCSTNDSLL
MEKK2 mut-MEK5: signal of MEK5 binding to mutant human MEKK2 PB1 domain | bead flow cytometry, Alexa488-MEK5 binding to MEKK2 mutant | percent response, % at 10 µM | hit rate 0.35% among 290,000 | AID 1530; in the data active means percent response above about 24%, passing the limit was not always enough
MEKK3 PB1 HTS: MEKK3-MEK5 PB1 interaction, increase or decrease | Q99759 | bead-based flow cytometry, Alexa488-MEK5 binding to MEKK3; actives lie on both sides; 0 = blocked by unlabeled MEK5, 100 = vehicle | binding response (% of control), % at 10 µM | hit rate 1.4% among 290,000 | AID 1529;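 active means binding response more than 3 SD above or below the average of its plate-row segment, actives on both sides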;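 further: Alexa488 bead fluorescence after subtracting the streptavidin-only scavenger bead signal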
MEKK2 WT-MEK5: raises or lowers MEK5 binding to wildtype human MEKK2 PB1 domain. Q9Y2U5. bead flow cytometry, Alexa488-MEK5 binding to MEKK2 WT; actives lie on both sides. binding response (% of control), % at 10 µM. hit rate 1.1% among 290,000; in the data active means binding response below about 67% or above about 130%
* hit, by the source's call; x = not tested or not shown; [ ] = remark or other dose. Hits are enriched below; roughly 2.9% of the tested compounds scored in any of these assays.

SMILES | GRK2 inh | Beta2AR agonist | MEKK2 mut-MEK5 | MEKK3 PB1 HTS | MEKK2 WT-MEK5
c1csc(-c2nc(NCC3CCCO3)c3ccccc3n2)c1 (configuration not stated) | 1 | -15 | -1 | 99 | 100
O=C(Nc1ccc(N2CCCC2)cc1)C(Cl)c1ccccc1 (configuration not stated) | 0 | 76* | -1 | 99 | 94
Cc1csc(NC(=O)CSc2nc3[nH]c(=O)cc(O)c3s2)n1 | x | 93* | x | x | x
N#CC(C#N)=Cc1ccc(-c2ccc(S(=O)(=O)N=C(N)N)cc2)o1 | 100* | 2 | 0 | 127 | 106
O=C(N=C1c2ccccc2CN1c1ccccc1)c1cccc([N+](=O)[O-])c1 | 5 | 0 | 4 | 95 | 5.0*
Cc1ccc(S(=O)(=O)CCC(=O)Nc2ccc(F)cc2)cc1 | 0 | 7 | 2 | 102 | 100
O=C(NCc1ccccn1)C1CN(S(=O)(=O)c2ccccc2)CCN1S(=O)(=O)c1ccccc1 (configuration not stated) | 2 | 15 | 4 | 101 | 104
Cc1c(C)n(C)c2ccc(C(=O)NCCCN3CCN(c4ccccc4F)CC3)cc12 | 0 | 3 | 21 | 107 | 158*
N#Cc1ccccc1OCc1cccc(S(=O)(=O)N2CCOCC2)c1 | 0 | -2 | x | x | x
CCOC(=O)/C=C/C(=O)OCC(=O)NCc1ccccc1 | 3 | 44* | -2 | 101 | 94
CN(CCN1CCOCC1)C(=O)c1cc(COc2ccc(F)c(F)c2)on1 | 4 | -4 | 5 | 100 | 109
CC1=[N+](C)c2c(ccc3cccnc23)C1(C)C | x | -5 | -15 | 91 | -9.0*
O=C(CS(=O)(=O)c1ccc(F)cc1)Nc1nccs1 | 0 | -4 | x | x | x
COc1ccc2[nH]c3c(c2c1)CCN1C(=O)C(CC(=O)NCC24CC5CC(CC(C5)C2)C4)C[C@H](C(=O)N2CCCCC2)[C@@]31C (some centres not stated) | 0 | 6 | x | x | x
COc1ccc(C)c2sc(N(CCN(C)C)C(=O)c3ccc4ccccc4c3)nc12 | 0 | 13 | 24* | 105 | 145*
CC1(C)C(=O)C=CC(=O)C(C)(C)C(=O)C=CC(=O)C(C)(C)C2=CC=C(O2)C(C)(C)C(=O)C=CC1=O | x | 62* | x | x | x
CCN(CC)CCNc1ncnc2c1[nH]c1ccc(OC)cc12 | 0 | x | 9 | 103 | 113
CC(=O)N(c1nc(CCl)cs1)c1c(C)cc(C)cc1C | 0 | -3 | -2 | 98 | 94
COc1ccc(-c2cc(-c3nc4ccccn4c3NCc3ccccc3)ccc2OC)cc1 | 1 | 66* | x | x | x
COc1ccc(OCC(=O)Nc2cc(-c3nn4c(C)nnc4s3)ccc2C)cc1 | 0 | 70* | -1 | 97 | 94
Cc1ccc2nc(N3CCN(c4cccc(C)c4C)CC3)c3nnnn3c2c1 | 0 | 8 | -1 | 90 | 94
CN1OC[C@@H]2CN[C@H](c3cccc(-c4ccc(C#N)cc4)c3)C[C@@H]21 | x | 7 | x | x | x
NS(=O)(=O)c1ccc(CCNC(=O)c2ccc3ccccc3n2)cc1 | 8 | -8 | 5 | 99 | -3.0*
COC(=O)n1c(SC)nc2ccccc21 | 0 | 78* | 15 | 101 | 101
COc1ccc(C(=O)NC(C)c2ccc(-n3ccnc3)cc2)cc1S(=O)(=O)N1CCOCC1 (configuration not stated) | x | -2 | x | x | x
SMILES | GRK2 inh | Beta2AR agonist | MEKK2 mut-MEK5 | MEKK3 PB1 HTS | MEKK2 WT-MEK5
CC1=NOC(=O)/C1=C\c1ccc(-c2cccc(Cl)c2)o1 | 0 | 101* | 0 | 103 | 101
Cc1cc(C(=O)Nc2ccc(F)c(Cl)c2)on1 | 0 | -1 | 4 | 98 | 101
COc1cccc(NC(=O)Cn2c(=O)oc3ccccc32)c1 | 4 | 2 | 9 | 114 | 110
C/C(=C\C(=O)OCC(=O)NCc1ccccc1)C(=O)OCC(=O)NCc1ccccc1 | 80* | -3 | -2 | 120 | 96
O=C(CCNC(=O)C1CCN(S(=O)(=O)c2ccc(F)cc2)CC1)Nc1nccs1 | 3 | 9 | 0 | 103 | 101
O=C1C(=C(I)I)c2ccccc2-c2ccccc21 | x | 76* | x | x | x
